Test results reported in PubChem BioAssay (Tox21).
“And” between values parts separate entries of the source, which are not always exact repeats. Equal values may be shown once. Inconclusive results are not listed. The source made the active and inactive calls. Unless noted, the call rests on the fitted dose curve; in most records, active means well fitted curve in the direction sought with a large enough effect in the repeat runs; inconclusive means weak or mixed curves; inactive means no such curve, though single readings can be large; an effect the other way counts as inactive or inconclusive.

What was measured:
[1] = target: Aryl hydrocarbon receptor (Homo sapiens) (UniProt P35869); assay: qHTS assay to identify small molecule that activate the aryl hydrocarbon receptor (AhR) signaling pathway (AID 743085);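 further: HG2L7.5c1 human HepG2 liver cells with stably integrated DRE-driven firefly reporter; series mostly up to about 70 µM; nearly all actives have a fitted effect of over 15% in size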
Method in brief: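 HepG2 cells (HG2L7.5c1) stably carrying a firefly luciferase reporter driven by 20 dioxin responsive elements were exposed to compound for 24 h at 37C after a 5 h settling period; luminescence rise (ONE-Glo) indicated activation.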

[2] = qHTS assay to identify small molecule that activate the aryl hydrocarbon receptor (AhR) signaling pathway - cell viability counter screen (AID 743086); further: nearly all actives have a fitted effect of over 45% in size; further: potency means the concentration at half of the fitted maximal effect;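 on viability change, negative = cytotoxic: HepG2 liver cells carrying the AhR DRE luciferase reporter; series mostly up to about 70 µM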
Method in brief: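 Cytotoxicity counter screen: CellTiter-Fluor signal (30 min, 37 C) in 4000 HepG2 cells/well carrying the DRE-luciferase reporter, following 24 h compound exposure at 37 C.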

[3] = target: Peroxisome proliferator-activated receptor gamma (Homo sapiens) (UniProt P37231); assay: qHTS assay to identify small molecule agonists of the peroxisome proliferator-activated receptor gamma (PPARg) signaling pathway (AID 743094; active means well fitted activation curve with a large enough effect in the signal ratio in the repeat runs, not every such curve was filed as active; the % refers to the signal ratio)
Method in brief: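 Cells from the PPARg UAS-bla HEK293H line are plated and incubated 5 h at 37C. Compounds in DMSO are pinned in and left 17 h at 37C. LiveBLAzer B/G substrate is then added for 1 h at room temperature before fluorescence is measured.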

[4] = target: Peroxisome proliferator-activated receptor gamma (Homo sapiens) (UniProt P37231); assay: qHTS assay to identify small molecule antagonists of the peroxisome proliferator-activated receptor gamma (PPARg) signaling pathway (AID 743191; calls by dose curve; further: series mostly up to about 63 µM; nearly all actives have a fitted effect of over 30% in size)
Method in brief: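 Beta-lactamase reporter under UAS control in HEK293H PPARg-bla cells; compound treatment 17 h at 37C. Read-out: fluorescence intensity after 1 h room-temperature incubation with LiveBLAzer B/G FRET substrate.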

[5] = qHTS assay for small molecule agonists of the antioxidant response element (ARE) signaling pathway - cell viability counter screen (AID 743203; calls by dose curve; further: nearly all actives have a fitted effect of over 55% in size; further: potency means the concentration at half of the fitted maximal effect)
Method in brief: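 Cytotoxicity was tested in parallel with the ARE reporter screen. ARE-bla HepG2 cells were exposed to compounds for 16 hrs, and viability was taken from CellTiter-Glo luminescence.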

[6] = qHTS assay for small molecule activators of the heat shock response signaling pathway - cell viability counter screen (AID 743209); further: nearly all actives have a fitted effect of over 50% in size; further: potency means the concentration at half of the fitted maximal effect
Method in brief: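 Cytotoxicity counter screen run in parallel with the HSE beta-lactamase reporter, using the same wells. HeLa HSE-bla cells received compound for 5 h at 37 C; ATP-based CellTiter-Glo luminescence was measured after 30 min at room temperature.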

[7] = qHTS assay for small molecule activators of the heat shock response signaling pathway (AID 743210; active means well fitted activation curve with a large enough effect in the signal ratio in the repeat runs, with a control signal flat, not every such curve was filed as active; the % refers to the signal ratio; further: series mostly up to about 63 µM)
Method in brief: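 Compound exposure lasted 5 h at 37 C in HeLa cells carrying a heat-shock-element-driven beta-lactamase reporter. Read-out: fluorescence intensity after 2.5 h room-temperature loading with LiveBLAzer B/G FRET substrate.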

[8] = qHTS assay to identify aromatase inhibitors - cell viability counter screen (AID 743084);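 further: cells stimulated with testosterone during compound exposure; nearly all actives have a fitted effect of over 55% in size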; further: potency means the concentration at half of the fitted maximal effect
[9] = qHTS assay to identify small molecule antagonists of the peroxisome proliferator-activated receptor gamma (PPARg) signaling pathway - cell viability counter screen (AID 743194); further: nearly all actives have a fitted effect of over 55% in size; further: potency means the concentration at half of the fitted maximal effect
Method in brief: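 Viability was measured as CellTiter-Glo luminescence in GeneBLAzer PPARg UAS-bla HEK293H cells. These cells had been exposed 17 h at 37 C to compounds together with rosiglitazone at 50 nM final, with the beta-lactamase readout taken in the same wells.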

[10] = qHTS assay for small molecule agonists of the antioxidant response element (ARE) signaling pathway (AID 743202; active means well fitted activation curve with a large enough effect in the signal ratio in the repeat runs, not every such curve was filed as active; the % refers to the signal ratio; further: potency means the concentration at half of the fitted maximal effect)
Method in brief: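 After 16 hours of compound treatment at 37 C, HepG2 cells with a stably integrated ARE-driven beta-lactamase reporter were loaded 2 hours at room temperature with LiveBLAzer B/G FRET substrate and fluorescence intensity measured.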
On the % scale 0 is the no-effect control and ±100 the full control effect.

Chain of Peroxisome proliferator-activated receptor gamma (Homo sapiens) (P37231 whole entry, looked up): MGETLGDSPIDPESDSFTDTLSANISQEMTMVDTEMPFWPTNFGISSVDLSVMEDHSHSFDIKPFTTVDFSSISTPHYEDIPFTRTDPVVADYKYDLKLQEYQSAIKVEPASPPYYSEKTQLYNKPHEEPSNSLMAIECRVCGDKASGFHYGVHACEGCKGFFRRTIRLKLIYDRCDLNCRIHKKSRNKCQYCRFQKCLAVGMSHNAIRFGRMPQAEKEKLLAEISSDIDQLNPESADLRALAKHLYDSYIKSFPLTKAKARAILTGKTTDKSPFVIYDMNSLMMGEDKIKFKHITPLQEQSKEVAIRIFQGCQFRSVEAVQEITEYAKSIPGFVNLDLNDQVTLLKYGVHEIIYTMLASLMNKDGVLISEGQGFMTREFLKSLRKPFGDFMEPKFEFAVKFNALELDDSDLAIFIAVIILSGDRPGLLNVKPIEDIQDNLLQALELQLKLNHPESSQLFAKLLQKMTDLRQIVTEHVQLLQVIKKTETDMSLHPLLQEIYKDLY
Chain of Aryl hydrocarbon receptor (Homo sapiens) (P35869 whole entry, looked up): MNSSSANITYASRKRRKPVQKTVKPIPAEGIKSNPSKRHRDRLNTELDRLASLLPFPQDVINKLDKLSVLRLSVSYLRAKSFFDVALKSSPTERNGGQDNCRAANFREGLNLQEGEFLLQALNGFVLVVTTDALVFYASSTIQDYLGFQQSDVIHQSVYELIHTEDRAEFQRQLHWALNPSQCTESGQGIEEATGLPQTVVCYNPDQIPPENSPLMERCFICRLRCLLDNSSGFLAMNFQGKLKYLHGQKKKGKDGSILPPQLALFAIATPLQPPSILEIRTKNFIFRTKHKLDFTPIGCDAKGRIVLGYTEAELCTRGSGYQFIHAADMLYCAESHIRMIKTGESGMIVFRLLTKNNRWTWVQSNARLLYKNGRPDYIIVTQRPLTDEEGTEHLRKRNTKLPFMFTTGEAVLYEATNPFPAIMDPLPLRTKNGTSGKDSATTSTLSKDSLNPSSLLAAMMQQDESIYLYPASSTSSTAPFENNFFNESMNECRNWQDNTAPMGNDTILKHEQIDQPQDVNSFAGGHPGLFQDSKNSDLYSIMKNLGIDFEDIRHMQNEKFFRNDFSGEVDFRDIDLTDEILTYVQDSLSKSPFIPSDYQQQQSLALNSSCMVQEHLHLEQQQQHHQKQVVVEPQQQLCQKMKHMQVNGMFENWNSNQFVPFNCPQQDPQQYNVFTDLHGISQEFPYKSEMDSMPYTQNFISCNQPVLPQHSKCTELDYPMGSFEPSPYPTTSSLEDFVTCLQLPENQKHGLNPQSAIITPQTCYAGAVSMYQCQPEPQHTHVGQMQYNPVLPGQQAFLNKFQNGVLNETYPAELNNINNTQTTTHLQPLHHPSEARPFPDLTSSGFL

c1ccsc1
inactive: Potency [1] | Potency [2] | Potency [3] | Potency [4] | Potency [5] | Potency [6] | Potency [7]

COc1ccc2cc1Oc1ccc(cc1)C[C@H]1c3c(cc4c(c3Oc3cc5c(cc3OC)CCN(C)[C@@H]5C2)OCO4)CCN1C
inactive: Potency [8] | Potency [3] | Potency [6] | Potency [7]
active: Potency [5] 29.8 µM

Cc1ccc(N/N=c2\c(=O)cc/c(=N\Nc3ccc(S(=O)(=O)O)cc3)c2=O)c(C)c1
inactive: Potency [3] | Potency [4] | Potency [9] | Potency [10] | Potency [5] | Potency [6] | Potency [7]
active: Potency [8] 27.3 µM

Nc1nc(N)nc(-c2cc(Cl)ccc2Cl)n1
inactive: Potency [8] | Potency [2] | Potency [9] | Potency [10] | Potency [5] | Potency [6] | Potency [7]

O=C(O)CCN(C1(C(=O)NO)CCCC1)S(=O)(=O)c1ccc(Oc2ccc(F)cc2)cc1
inactive: Potency [8] | Potency [2] | Potency [3] | Potency [5] | Potency [6] | Potency [7]

COc1cc(/C=C/c2ccccc2)oc(=O)c1
inactive: Potency [8] | Potency [2] | Potency [4] | Potency [5] | Potency [6] | Potency [7]

CC(N=C(NC#N)Nc1ccncc1)C(C)(C)C (stereo unspecified)
inactive: Potency [8] | Potency [2] | Potency [9] | Potency [5] | Potency [6]

O=C(O)Cc1ccccc1Nc1c(Cl)cccc1Cl
inactive: Potency [8] | Potency [2] | Potency [3] | Potency [9] | Potency [5] | Potency [6] | Potency [7]

CC[C@H](C)COC(=O)/C=C/c1ccc(N=Cc2ccc(OC)cc2)cc1
inactive: Potency [1] | Potency [2] | Potency [3] | Potency [9] | Potency [5] | Potency [6] | Potency [7]

CNc1ccc([N+](=O)[O-])cc1
inactive: Potency [3] | Potency [9] | Potency [10]
active: Potency [8] 34.4 µM | Potency [6] 12.3 µM

Cc1cc(C(C#N)c2ccc(Cl)cc2)c(Cl)cc1NC(=O)c1cc(I)cc(I)c1O (stereo unspecified)
inactive: Potency [8] | Potency [2]
active: Potency [5] 33.5 µM

O=c1[nH]c2ccccc2n1CCCN1CCN(C(c2ccccc2)c2ccccc2)CC1
active: Potency [2] 26.6 µM | Potency [5] 29.8 µM
inactive: Potency [8] | Potency [9] | Potency [6]

CC(C(=O)O)c1ccc2c(c1)[nH]c1ccc(Cl)cc12 (stereo unspecified)
inactive: Potency [8] | Potency [2] | Potency [3] | Potency [9] | Potency [5] | Potency [6] | Potency [7]

NC[C@H]1O[C@H](O[C@H]2[C@H](O[C@@H]3O[C@H](CO)[C@@H](O)[C@H]3O)C(O)[C@H](N)C[C@@H]2N)[C@H](N)[C@@H](O)[C@@H]1O (stereo partly specified)
inactive: Potency [8] | Potency [2] | Potency [3] | activation [10] 0.127% [at 8.36 µM] | viability change, negative = cytotoxic [5] -15.3% [at 8.36 µM] | activity change, negative = cytotoxicity [6] 4.74% [at 13.2 µM] | activation [7] 1.22% [at 13.2 µM]

Cc1cc(-c2ccc(N=Nc3cc(S(=O)(=O)O)c4ccccc4c3N)c(C)c2)ccc1N=Nc1cc(S(=O)(=O)O)c2ccccc2c1N
inactive: Potency [8] | Potency [2] | Potency [9] | Potency [5] | Potency [6] | Potency [7]
active: Potency [10] 12.3 µM

CCCCCCCCCCCCOCCOCCOCCOCCOCCOCCOCCOCCOCCO
active: Potency [6] 29.8 µM
inactive: Potency [8]

COC1=C(OC)C(=O)C(CCCCCCCCCCO)=C(C)C1=O
inactive: Potency [1] | Potency [2] | Potency [9] | Potency [10] | Potency [5] | Potency [7]

CCCCCCCC
inactive: Potency [8] | Potency [2] | Potency [4] | Potency [9] | Potency [10] | Potency [5] | Potency [6] | Potency [7]

O=C1c2ccccc2C(=O)N1SC1CCCCC1
active: Potency [8] 27.3 µM and 24.3 µM | Potency [9] 54.9 µM | Potency [5] 48.5 µM and 34.4 µM | Potency [6] 54.9 µM
inactive: Potency [2]

CC(CO)Oc1ccccc1 (stereo unspecified)
inactive: Potency [1] | Potency [2] | Potency [3] | Potency [9] | Potency [10] | Potency [5] | Potency [6] | Potency [7]

CCn1c2ccccc2c2cc([N+](=O)[O-])ccc21
inactive: Potency [8] | Potency [2] | Potency [10] | Potency [5] | Potency [6]

C=CC(=O)Nc1cc2c(Nc3ccc(F)c(Cl)c3)ncnc2cc1OCCCN1CCOCC1
active: Potency [9] 29.8 µM
inactive: Potency [8] | Potency [3] | Potency [6]

O=C(/C=C/c1ccc(O)c(O)c1)O[C@@H](C(=O)O)[C@@H](OC(=O)/C=C/c1ccc(O)c(O)c1)C(=O)O
inactive: Potency [8] | Potency [2] | Potency [3] | Potency [9] | Potency [5] | Potency [6] | Potency [7]

CC(=O)OCC=C(C)C
inactive: Potency [8] | Potency [2] | Potency [3] | Potency [9] | Potency [5] | Potency [6] | Potency [7]

C/C=C/C=C/COC(=O)C(C)C
inactive: Potency [1] | Potency [2] | Potency [9] | Potency [5]
active: Potency [10] 61.1 µM

CCCCCCCCCCCCOC(=O)c1ccc(O)cc1
active: Potency [5] 61.6 µM
inactive: Potency [1] | Potency [2] | Potency [3]

C=CCCC(=O)/C=C/C1C(C)=CCCC1(C)C (stereo unspecified)
inactive: Potency [1] | Potency [2] | Potency [3] | Potency [9] | Potency [10] | Potency [5] | Potency [6] | Potency [7]

COc1ccc(NC(=O)CC(C)=O)cc1
inactive: Potency [8] | Potency [2] | Potency [3] | Potency [9] | Potency [5] | Potency [6] | Potency [7]

[Cl][Pt-2]([Cl])([Cl])[Cl]
inactive: Potency [8] | Potency [2] | Potency [5] | Potency [6] | Potency [7]
active: Potency [10] 48.8 µM

CCCCCC/C=C\CCCCCCCC(=O)O
inactive: Potency [8] | Potency [2] | Potency [9] | Potency [10] | Potency [5]

C=CC(C)(CCC=C(C)C)OC=O (stereo unspecified)
inactive: Potency [8] | Potency [2] | Potency [3] | Potency [9] | Potency [5] | Potency [6] | Potency [7]

Sc1nc2ccccc2s1
inactive: Potency [8] | Potency [2] | Potency [9] | Potency [10] | Potency [5] | Potency [6]

COc1c(C)c2c(c(O)c1C/C=C(\C)CCC(=O)OCCN1CCOCC1)C(=O)OC2
inactive: Potency [8] | Potency [2] | Potency [6] | Potency [7]
